The record followed here is PubChem BioAssay (Tox21).

The nature of test [1]: Nuclear factor erythroid 2-related factor 2/antioxidant responsive element (Nrf2/ARE) small molecule agonists: luciferase reporter gene qHTS assay in human keratinocytes (AID 1919969). Further: nearly all actives have a fitted effect of over 35% in size. Further: potency means the concentration at half of the fitted maximal effect.
The target of test [2] is Gonadotropin-releasing hormone receptor (Homo sapiens) (UniProt P30968). The test is described as follows: Human gonadotropin-releasing hormone receptor (GnRHR) small molecule agonists, calcium flux assay in GnRHR-HEK293 cells (AID 1920063). Further: nearly all actives have a fitted effect of over 35% in size. In short, it runs like this: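 Calcium-dye fluorescence, Ex/Em=480/540, recorded every 1 sec over 3 min after compound addition to GnRHR-HEK293 cells. Cells had been seeded 18 hours earlier and dye-loaded for 1 hour at 37 C. Fifteen concentrations, triplicates.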
Sequence of Gonadotropin-releasing hormone receptor (Homo sapiens) (P30968 whole entry, looked up): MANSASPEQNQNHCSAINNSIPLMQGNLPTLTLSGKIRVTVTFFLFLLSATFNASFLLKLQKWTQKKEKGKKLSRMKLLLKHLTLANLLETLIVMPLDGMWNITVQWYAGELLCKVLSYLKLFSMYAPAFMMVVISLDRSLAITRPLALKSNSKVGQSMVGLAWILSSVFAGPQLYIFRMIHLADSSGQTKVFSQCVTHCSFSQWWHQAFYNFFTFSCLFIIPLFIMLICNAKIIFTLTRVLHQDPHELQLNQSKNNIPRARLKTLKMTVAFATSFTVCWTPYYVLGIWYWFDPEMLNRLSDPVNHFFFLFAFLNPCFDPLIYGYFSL

Test [3] deals with KiSS-1 receptor (Homo sapiens) (UniProt Q969F8). The test is described as follows: Human kisspeptin (KISS1R) small molecule agonists, calcium flux assay in KISS1R-HEK293 cells (AID 1920064; active means well fitted activation curve with a large enough effect in the repeat runs). In short, it runs like this:
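Calcium flux read-out: kinetic fluorescence at Ex/Em=480/540, 1 s intervals over 3 min, after pin-tool compound addition to dye-loaded KISS1R-HEK293 cells. Fifteen concentrations, triplicates.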

A short description of test [4]: G protein-coupled receptor (GPCR) small molecule agonists, calcium flux assay: HEK293 wild type cell line counter screen (AID 1920065). In short, it runs like this: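 Agonist mode; 18 h seeding at 37 C, 1 h dye load at 37 C; compounds pinned from DMSO, ATP as positive control; kinetic fluorescence 480/540 nm, 3 min, 1 s reads; 15 concentrations, triplicate.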
A short description of test [5]: p53 small molecule agonists, cell-based qHTS assay with human liver microsomes: qHTS cell viability counter screen (AID 1963579). Further: nearly all actives have a fitted effect of over 45% in size. In short, it runs like this: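 Tox21 library compounds, delivered from DMSO stocks, were tested on p53RE-bla cells together with 0.5 mg/mL human liver microsomes and 0.5 mg/mL NADPH (final) over 16 h at 37 C; CellTiter-Glo luminescence served as the cytotoxicity measure.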

Test [6] is described as follows: p53 small molecule agonists, cell-based qHTS assay with rat liver microsomes: qHTS cell viability counter screen (AID 1963580). Further: nearly all actives have a fitted effect of over 45% in size. Further: potency means the concentration at half of the fitted maximal effect. In short, it runs like this:
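Cytotoxicity counter screen: intracellular ATP measured by CellTiter-Glo luminescence in the same wells as the beta-lactamase reporter read, on HCT-116 p53RE-bla cells exposed 16 h at 37 C to compounds with rat liver microsomes and NADPH, each 0.5 mg/mL final.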

Test [7] can be described thus: p53 small molecule agonists, cell-based qHTS assay: qHTS cell viability counter screen (AID 1963581). Further: nearly all actives have a fitted effect of over 45% in size. In short, it runs like this:
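Cytotoxicity read-out: ATP-based luminescence (CellTiter-Glo, 30 min RT) measured in the same wells as the p53 reporter assay, HCT-116 p53RE-bla cells, 16 h compound exposure at 37 C.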

The target of test [8] is 5-hydroxytryptamine receptor 2A (Homo sapiens) (UniProt P28223). The test is described as follows: 5-hydroxytryptamine receptor 2A (HTR2A) small molecule agonists, cell-based qHTS assay (AID 1963587). Further: nearly all actives have a fitted effect of over 30% in size. In short, it runs like this: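 CHO cells stably expressing human HTR2A, plated 18 h, loaded with calcium dye 1 h at 37 C. Agonist mode: compounds added and intracellular calcium fluorescence recorded kinetically for 2 min at 1 sec intervals.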
Sequence of 5-hydroxytryptamine receptor 2A (Homo sapiens) (P28223 whole entry, looked up): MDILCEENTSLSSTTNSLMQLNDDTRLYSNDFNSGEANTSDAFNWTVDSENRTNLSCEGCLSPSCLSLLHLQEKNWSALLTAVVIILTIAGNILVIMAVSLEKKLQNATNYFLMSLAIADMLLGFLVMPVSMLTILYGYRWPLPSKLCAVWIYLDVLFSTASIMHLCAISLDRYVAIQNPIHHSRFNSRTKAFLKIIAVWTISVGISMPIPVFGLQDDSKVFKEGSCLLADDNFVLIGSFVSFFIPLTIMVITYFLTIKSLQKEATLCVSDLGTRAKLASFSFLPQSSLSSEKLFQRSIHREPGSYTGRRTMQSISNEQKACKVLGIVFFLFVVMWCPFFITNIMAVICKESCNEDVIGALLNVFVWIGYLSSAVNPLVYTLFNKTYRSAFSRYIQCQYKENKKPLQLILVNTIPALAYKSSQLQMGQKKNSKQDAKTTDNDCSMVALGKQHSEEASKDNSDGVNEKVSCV

The target in test [9] is Muscarinic acetylcholine receptor M1 (Homo sapiens) (UniProt P11229). The test is described as follows: Cholinergic receptor muscarinic 1 (CHRM1) small molecule antagonists, cell-based qHTS assay (AID 1963588). Further: nearly all actives have a fitted effect of over 40% in size. In short, it runs like this:
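Compounds were tested at 15 concentrations in three independent runs. Dye-loaded CHRM1-CHO cells were exposed 5 min at room temperature before stimulation by acetylcholine added at 50nM. Intracellular calcium was read kinetically on FDSS for 3 min.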

Test [10] has the same target. The test is described as follows: Cholinergic receptor muscarinic 1 (CHRM1) small molecule agonists, cell-based qHTS assay (AID 1963589). Further: nearly all actives have a fitted effect of over 35% in size. In short, it runs like this: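 Calcium flux read-out: kinetic fluorescence at 1 sec intervals after pin-tool compound addition to dye-loaded CHRM1-CHO cells (human M1). Agonist mode; 15 concentrations tested in triplicate independent runs.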

A short description of test [11]: cAMP Responsive Elements (CRE) small molecule agonists, cell-based qHTS assay (AID 1963590). In short, it runs like this: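 Beta-lactamase reporter readout: LiveBLAzer B/G FRET substrate, 2 h at room temperature, added after 3 h compound treatment of CRE-bla HEK 293T cells at 37 C/5% CO2.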
Test [12] can be described thus: cAMP Responsive Elements (CRE) small molecule antagonists, cell-based qHTS assay (AID 1963591; active means well fitted inhibition curve with a large enough effect in the signal ratio in the repeat runs, not every such curve was filed as active; the % refers to the signal ratio; further: potency means the concentration at half of the fitted maximal effect). In short, it runs like this:
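HEK293T CRE-bla; 18 h preincubation; compound pin-transfer; NKH477 0.25 uM final, 3 h, 37 C; LiveBLAzer FRET substrate 2 h RT.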

In test [13] the target is Beta-2 adrenergic receptor (Homo sapiens) (UniProt P07550). The test is described as follows: Adrenergic beta2 receptor (ADRB2) small molecule antagonists, cell-based qHTS assay (AID 1963592). Further: series mostly up to about 92 µM; nearly all actives have a fitted effect of over 50% in size. In short, it runs like this:
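Assay format: CHO-ADRB2 cells, 18-20hr seeding at 37C/5% CO2, then compound plus 1nM isoproterenol agonist mix for 0.5hr RT. Homogeneous time-resolved fluorescence cAMP detection after 1hr, expressed as 665/615 nm ratio.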

The target is the same in test [14]. The test is described as follows: Adrenergic beta2 receptor (ADRB2) small molecule agonists, cell-based qHTS assay (AID 1963593).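 Further: CHO cells stably overexpressing human ADRB2.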 In short, it runs like this: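 CHO cells stably over-expressing ADRB2 were plated overnight at 37C, then dosed with compounds plus a stimulation mix containing 100uM IBMX and 25uM Ro-20-1724 for 0.5hr at room temperature. cAMP was measured by HTRF competition, 1hr.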

The target in test [15] is D(2) dopamine receptor (Homo sapiens) (UniProt P14416). The test is described as follows: Dopamine D2 receptor (DRD2) small molecule antagonists, cell-based qHTS assay (AID 1963595; active means well fitted inhibition curve with a large enough effect in the signal ratio in the repeat runs, with a control signal flat; the % refers to the signal ratio). In short, it runs like this: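 Readout: HTRF cAMP, cAMP-d2 competing with cellular cAMP for anti-cAMP cryptate, read after 1 h. Cells: DRD2-HEK293. Conditions: 0.1 mM Ro20-1724, 12 nM quinpirole, 200 nM NKH477, 30 min RT.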
Sequence of D(2) dopamine receptor (Homo sapiens) (P14416 whole entry, looked up): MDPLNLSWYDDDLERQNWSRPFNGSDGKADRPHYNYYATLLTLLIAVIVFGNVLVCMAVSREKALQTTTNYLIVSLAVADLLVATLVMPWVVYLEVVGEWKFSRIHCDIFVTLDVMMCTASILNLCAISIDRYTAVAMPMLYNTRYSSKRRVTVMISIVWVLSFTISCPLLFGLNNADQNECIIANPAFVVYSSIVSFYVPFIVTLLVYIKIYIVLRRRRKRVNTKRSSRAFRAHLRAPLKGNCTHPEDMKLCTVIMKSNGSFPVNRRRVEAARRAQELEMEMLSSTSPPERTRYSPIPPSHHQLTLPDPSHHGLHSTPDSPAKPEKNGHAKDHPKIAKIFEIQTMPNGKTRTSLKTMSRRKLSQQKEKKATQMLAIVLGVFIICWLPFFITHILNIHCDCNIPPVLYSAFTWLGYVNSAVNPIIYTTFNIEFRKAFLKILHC

Test [16] concerns the target 5-hydroxytryptamine receptor 2A (Homo sapiens) (UniProt P28223). The test is described as follows: 5-hydroxytryptamine receptor 2A (HTR2A) small molecule antagonists, cell-based qHTS assay (AID 1963586). Further: nearly all actives have a fitted effect of over 45% in size. In short, it runs like this: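 CHO cells stably expressing human HTR2A were plated for 18 h at 37 C, then loaded with calcium dye for 1 h. Compounds were preincubated 5 min at room temperature before DOI (4 nM solution) was added. Kinetic fluorescence was read for 3 min.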

For test [17], the target named is D(2) dopamine receptor (Homo sapiens) (UniProt P14416). The test is described as follows: Dopamine D2 receptor (DRD2) small molecule agonists, cell-based qHTS assay (AID 1963594). Further: nearly all actives have a fitted effect of over 35% in size. In short, it runs like this: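 HEK293 cells stably expressing human DRD2, pre-treated with PDE inhibitor Ro20-1724 (0.1 mM final) and compound 10 min at room temperature, then stimulated with NKH477 (200nM […]) for 30 min. cAMP read by HTRF (665/620 nm).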

Test [18] in a line: p53 small molecule agonists, cell-based qHTS assay with rat liver microsomes (AID 1963578). In short, it runs like this:
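Each plate received p53RE-bla cells, then compound, then rat liver microsomes and NADPH (both 0.5 mg/mL final). Plates were held 16 h at 37 C, and beta-lactamase activity was detected with LiveBLAzer over 2 h.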

A short description of test [19]: p53 small molecule agonists, cell-based qHTS assay (AID 1963582; active means well fitted activation curve with a large enough effect in the signal ratio in the repeat runs, not every such curve was filed as active; the % refers to the signal ratio). In short, it runs like this: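 Fluorescence intensity read-out of a beta-lactamase reporter under a p53 response element. Cells were exposed to DMSO-dissolved compounds for 16 h at 37 C, then developed with FRET substrate for 2 h at RT.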

Values without a mark were called inactive. Results filed as inconclusive are left out. The source made the active and inactive calls. Unless noted, the call rests on the fitted dose curve.
On the % scale 0 is the no-effect control and ±100 the full control effect.

Sequence of KiSS-1 receptor (Homo sapiens) (Q969F8 whole entry, looked up): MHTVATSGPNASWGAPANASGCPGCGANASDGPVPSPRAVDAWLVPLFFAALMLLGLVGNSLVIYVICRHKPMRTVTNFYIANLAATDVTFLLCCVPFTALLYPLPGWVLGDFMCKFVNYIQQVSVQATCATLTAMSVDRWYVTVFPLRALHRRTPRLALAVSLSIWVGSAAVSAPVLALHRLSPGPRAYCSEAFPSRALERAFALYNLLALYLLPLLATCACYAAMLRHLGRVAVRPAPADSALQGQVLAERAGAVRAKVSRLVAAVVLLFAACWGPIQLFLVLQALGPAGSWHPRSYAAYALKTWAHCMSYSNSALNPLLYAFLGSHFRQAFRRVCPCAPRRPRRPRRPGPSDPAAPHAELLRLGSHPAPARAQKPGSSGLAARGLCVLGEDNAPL
Sequence of Muscarinic acetylcholine receptor M1 (Homo sapiens) (P11229 whole entry, looked up): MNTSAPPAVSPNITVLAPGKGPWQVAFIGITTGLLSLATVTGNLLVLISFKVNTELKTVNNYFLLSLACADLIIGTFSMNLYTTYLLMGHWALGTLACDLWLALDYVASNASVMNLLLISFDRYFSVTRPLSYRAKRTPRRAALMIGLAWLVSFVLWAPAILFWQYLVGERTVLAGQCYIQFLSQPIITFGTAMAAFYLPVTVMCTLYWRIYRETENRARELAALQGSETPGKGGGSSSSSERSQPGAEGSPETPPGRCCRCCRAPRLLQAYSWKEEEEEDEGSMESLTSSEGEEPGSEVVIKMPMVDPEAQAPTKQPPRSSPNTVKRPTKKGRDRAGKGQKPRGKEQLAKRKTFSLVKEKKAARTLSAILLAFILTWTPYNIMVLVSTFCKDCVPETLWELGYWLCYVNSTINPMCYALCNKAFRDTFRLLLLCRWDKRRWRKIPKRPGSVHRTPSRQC
Sequence of Beta-2 adrenergic receptor (Homo sapiens) (P07550 whole entry, looked up): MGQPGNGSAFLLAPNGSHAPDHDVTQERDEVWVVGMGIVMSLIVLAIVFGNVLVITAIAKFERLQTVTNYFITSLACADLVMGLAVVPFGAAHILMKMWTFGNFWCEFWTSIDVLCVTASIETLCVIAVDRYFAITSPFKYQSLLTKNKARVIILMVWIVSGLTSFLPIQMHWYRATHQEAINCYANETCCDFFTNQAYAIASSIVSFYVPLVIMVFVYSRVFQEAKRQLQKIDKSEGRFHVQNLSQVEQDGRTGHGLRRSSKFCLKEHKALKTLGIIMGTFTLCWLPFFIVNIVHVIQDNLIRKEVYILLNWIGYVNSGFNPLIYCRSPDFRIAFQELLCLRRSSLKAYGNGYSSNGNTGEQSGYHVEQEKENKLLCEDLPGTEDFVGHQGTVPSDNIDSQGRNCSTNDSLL

Consider `O=C(O)CN(CCOCCOCCN(CC(=O)O)CC(=O)O)CC(=O)O`, for which, in [1], the activity, positive = activation is -0.157% [at 0.349 µM]. Besides, in test [2], the activity change is 0.537% [at 0.217 µM, hits give high values]. For the same molecule, the activation in test [3] is -1.47% [at 0.29 µM]; in [4], -0.598% [at 0.217 µM]; in test [8], -0.693% [at 0.292 µM]; in [10] it was -0.0666% [at 0.29 µM]; in [11] it was -1.26% [at 0.349 µM]; in [14], 0.525% [at 0.349 µM]. Moreover, the activity change, negative = cytotoxicity was 0.622% [at 0.249 µM] in test [5], -3.51% [at 0.249 µM] in test [6] and -15.2% [at 0.249 µM] in test [7]. The activity, negative = inhibition in test [9] was -20.9% [at 0.232 µM]. The figures for the activity change, negative = inhibition in test [12], in [13] and in [15] were 0.383% [at 0.349 µM], 0.881% [at 0.349 µM] and -1.35% [at 0.348 µM], respectively.
Consider `CCCOC(OCCC)OCCC`, for which the Potency result in test [1], in test [2], in test [3], in test [4], in test [5] and in [6] was “inactive” throughout. Moreover, the Potency result in [7], in test [16], in [8], in test [11], in [12] and in [13] was “inactive” throughout. Besides, the Potency entry in test [14], in [17] and in [15] was “inactive” each time.
Take `CCN(Cc1cccc(S(=O)(=O)O)c1)c1ccc(C(=C2C=CC(=[N+](CC)Cc3cccc(S(=O)(=O)O)c3)C=C2)c2ccccc2S(=O)(=O)[O-])cc1`: the Potency result in test [1], in test [2], in test [3], in test [4], in test [18] and in test [19] was “inactive” throughout. Further, the Potency entry in test [16], in test [8], in test [9], in test [10], in [11] and in [12] was “inactive” throughout. Also, the Potency in test [6] is 20.5 µM (active).
Take `CCN(CC)CCOc1ccc2c(c1)C(=O)c1cc(OCCN(CC)CC)ccc1-2`: the Potency in [1] is 33.5 µM (active); in test [12], 29.8 µM (active). For the same molecule, the Potency entry in [2], in test [3], in test [4], in test [5], in test [6] and in test [7] was “inactive” throughout. The Potency result in test [16], in [8], in test [9], in [10] and in test [11] was “inactive” each time.
Consider `c1ccc(CN(Cc2ccccc2)Cc2ccccc2)cc1`, for which, in [1], the Potency was 54.4 µM (active). For the same molecule, the Potency result in [2], in test [3], in test [4], in [5], in test [6] and in test [7] was “inactive” each time. The Potency result in test [16], in test [8], in test [9], in test [10], in [11] and in [12] was “inactive” each time. The Potency result in test [13], in [14] and in test [15] was “inactive” each time.
As to `COC(=O)c1ccccc1OC`, the Potency entry in test [1], in test [2], in [3], in test [4], in test [5] and in test [6] was “inactive” each time. For the same molecule, the Potency result in test [7], in [8], in test [9], in [10], in test [11] and in test [12] was “inactive” each time. In addition, the Potency result in test [13], in test [14], in test [17] and in test [15] was “inactive” in each case.
